17 molecules from publication PMC5540273 (PLoS ONE, 2017) can be followed below.

Structures are written as SMILES.

Test systems include CAMK1; CAMK2A; CAMK2B; CAMK2D; CAMK2G; CAMK4; CAMKK1; CAMKK2; CASK.
What all share (conditions): concentration: 1 μM, replicates: in singlicate; n = 1
The subject of another experiment is T1, CDC2L1.
T1 construct: gene CDK11B
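Further: KINOMEscan kinase panel screen.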

In the case of `CC(C)(C)c1ccc2nccc(Nc3cccc(O)c3)c2c1` [GW856795], the “%Inh” value in the experiment on CAMK1, with CAMK2A, in the experiment on CAMK2B, in the experiment with CAMK2D, with CAMK2G and with CAMK4 was 0% each time. For the same molecule, the “%Inh” value is given as 2% in the experiment on CAMKK1, 0% with CAMKK2, 0% in the experiment on CASK and 0% in the experiment with CDC2L1.

`Clc1ccc(-c2nn3ncccc3c2-c2ccnc(Nc3ccc4c(c3)OCCO4)n2)cc1` [GW829116]: the “%Inh” value in the experiment on CAMK1 is on record as 0%; in the experiment on CAMK2A, 0%; with CAMK2B it was 0%; in the experiment with CAMK2D, 0%; with CAMK2G it was 0%; in the experiment with CAMK4 it was 3%. In addition, the “%Inh” value in the experiment with CAMKK1 worked out at 0%; with CAMKK2 it was 0%; in the experiment on CASK it was 15%; in the experiment with CDC2L1, 0%.

Turning to `Cl.Cl.NCC(C(=O)Nc1cc(Br)c(-c2ccnc3[nH]ccc23)s1)c1ccccc1` (centres unmarked) [GSK1269851], the “%Inh” value is reported as 0% in the experiment on CAMK1; 100% with CAMK2A; 100% in the experiment with CAMK2B; 8% in the experiment with CAMK2D; 12% with CAMK2G; 0% with CAMK4. Besides, the “%Inh” value amounted to 8% in the experiment on CAMKK1, 0% in the experiment with CAMKK2, 25% in the experiment on CASK and 1% with CDC2L1.

Consider `COc1cc2c(cc1OCCN1CCNCC1)ncc1c3ccc(C#N)cc3[nH]c21`, for which the “%Inh” value stood at 10% in the experiment with CAMK1; 96.8% with CAMK2A; 86% in the experiment with CAMK2B; 88% in the experiment with CAMK2D; 79% in the experiment on CAMK2G; 0% in the experiment with CAMK4. In addition, the “%Inh” value with CAMKK1 is listed as 80%; with CAMKK2 it was 64%; with CASK, 25%; with CDC2L1, 14%.

For the molecule `Fc1ccc(-c2ncn(C3CCNCC3)c2-c2ccnc(Oc3ccc(-c4ccccc4)cc3)n2)cc1` [SB-245391], the “%Inh” value in the experiment on CAMK1 is recorded as 30%; with CAMK2A, 20%; with CAMK2B it was 0%; in the experiment on CAMK2D, 14%; in the experiment on CAMK2G, 17%; with CAMK4, 0%. In addition, the “%Inh” value was 22% with CAMKK1, 20% in the experiment with CAMKK2, 7% in the experiment with CASK and 11% with CDC2L1.

`Cl.Cl.NCC(NC(=O)c1cc(-c2ccccc2)c(-c2ccnc3[nH]ccc23)s1)c1ccccc1` (centres unmarked) [GSK1321561]: the “%Inh” value is 4% in the experiment with CAMK1; 0% in the experiment with CAMK2A; 0% in the experiment on CAMK2B; 5% in the experiment with CAMK2D; 0% with CAMK2G; 0% in the experiment on CAMK4. For the same molecule, the “%Inh” value amounted to 15% in the experiment with CAMKK1, 10% in the experiment on CAMKK2, 13% in the experiment with CASK and 0% in the experiment on CDC2L1.

For the molecule `CNC(=O)c1ccccc1Nc1nc(Nc2ccc(N3CCOCC3)cc2)ncc1Cl.Cl` [GSK1576028], the “%Inh” value turned out to be 77% in the experiment with CAMK1; 25% with CAMK2A; 14% in the experiment on CAMK2B; 22% in the experiment with CAMK2D; 49% with CAMK2G; 0% in the experiment on CAMK4. The “%Inh” value was 93.2% with CAMKK1, 95% in the experiment on CAMKK2, 71% in the experiment on CASK and 16% in the experiment with CDC2L1.

In the case of `O=C(Nc1cccc(-c2nn3ncccc3c2-c2ccnc(Nc3ccccc3)n2)c1)c1c(F)cccc1F` [GSK198271], the “%Inh” value in the experiment on CAMK1 is given as 39%; in the experiment with CAMK2A, 0%; with CAMK2B it was 0%; in the experiment with CAMK2D, 13%; in the experiment with CAMK2G, 8%; with CAMK4, 0%. Moreover, the “%Inh” value in the experiment on CAMKK1 was determined as 0%; in the experiment on CAMKK2, 8%; with CASK, 3%; with CDC2L1 it was 0%.

With `Cn1cc(-c2ccc3c(c2)CCN3C(=O)Cc2cccc(Cl)c2)c2c(N)ncnc21` [GSK2606590], the “%Inh” value in the experiment with CAMK1 worked out at 26%; in the experiment with CAMK2A, 0%; with CAMK2B, 0%; in the experiment with CAMK2D, 18%; in the experiment with CAMK2G, 25%; with CAMK4, 0%. In addition, the “%Inh” value with CAMKK1 was 19%; in the experiment with CAMKK2, 12%; in the experiment on CASK, 7%; in the experiment with CDC2L1 it was 0%.

As for `O=C(Nc1cccc(-c2nn3ccccc3c2-c2ccnc(Nc3cccc(C(F)(F)F)c3)n2)c1)c1c(F)cccc1F` [GSK292658], the “%Inh” value with CAMK1 came out at 4%; with CAMK2A it was 0%; in the experiment with CAMK2B, 0%; with CAMK2D it was 5%; in the experiment on CAMK2G it was 0%; in the experiment on CAMK4, 0%. Moreover, the “%Inh” value in the experiment with CAMKK1 stood at 16%; in the experiment on CAMKK2 it was 3%; in the experiment with CASK, 0%; in the experiment on CDC2L1, 0%.

Take `Cl.c1ccc(-c2ccc3c(Nc4ccc5[nH]ncc5c4)ccnc3c2)nc1` [GW440137]: the “%Inh” value with CAMK1 was found to be 11%; in the experiment with CAMK2A, 0%; in the experiment with CAMK2B it was 0%; in the experiment with CAMK2D it was 12%; in the experiment on CAMK2G, 16%; in the experiment on CAMK4 it was 0%. The “%Inh” value with CAMKK1 is recorded as 0%; with CAMKK2, 19%; with CASK, 13%; in the experiment on CDC2L1, 0%.

In the case of `CN(C)Cc1ccc(-c2ccc3c(Nc4ccc(Oc5ccccn5)cc4)ccnc3c2)o1` [GW567148], the “%Inh” value amounted to 27% with CAMK1; 0% with CAMK2A; 0% with CAMK2B; 0% with CAMK2D; 15% with CAMK2G; 0% in the experiment with CAMK4. Further, the “%Inh” value in the experiment on CAMKK1, in the experiment on CAMKK2, with CASK and in the experiment with CDC2L1 was 0% each time.

As to `Cc1ccc(C(=O)N2CC[C@@H](O)C2)cc1-n1c(C)cc(OCc2ccc(F)cc2F)c(Br)c1=O`, the “%Inh” value in the experiment with CAMK1, with CAMK2A, in the experiment on CAMK2B, with CAMK2D, in the experiment with CAMK2G and in the experiment with CAMK4 was 0% each time. For the same molecule, the “%Inh” value in the experiment on CAMKK1, with CAMKK2, with CASK and with CDC2L1 was 0% in each case.

As for `Cc1cccc(Nc2nc(N[C@H]3CCNC3)ncc2C(N)=O)c1.Cl` [GSK2197149], the “%Inh” value in the experiment on CAMK1 is listed as 41%; in the experiment on CAMK2A, 0%; in the experiment on CAMK2B, 0%; in the experiment on CAMK2D, 6%; with CAMK2G, 18%; in the experiment on CAMK4 it was 0%. In addition, the “%Inh” value came out at 2% in the experiment with CAMKK1, 17% with CAMKK2, 0% in the experiment with CASK and 73% in the experiment on CDC2L1.

In the case of `NCCCC(NC(=O)c1cc(Br)c(-c2ccnc3[nH]ccc23)s1)c1ccccc1.O=C(O)C(F)(F)F.O=C(O)C(F)(F)F` (centres unmarked) [GSK1287544], the “%Inh” value in the experiment with CAMK1 was found to be 13%; in the experiment on CAMK2A, 0%; in the experiment with CAMK2B it was 0%; in the experiment on CAMK2D it was 0%; in the experiment with CAMK2G, 10%; in the experiment with CAMK4, 0%. The “%Inh” value in the experiment with CAMKK1 amounted to 30%; in the experiment on CAMKK2, 8%; with CASK it was 0%; with CDC2L1, 0%.

As for `CSc1cccc2c(-c3ccncn3)c(-c3ccc(F)cc3)nn12` [GW514786], the “%Inh” value stood at 0% in the experiment with CAMK1; 0% in the experiment with CAMK2A; 0% in the experiment on CAMK2B; 0% in the experiment on CAMK2D; 10% in the experiment with CAMK2G; 0% with CAMK4. The “%Inh” value is 0% with CAMKK1, 0% in the experiment with CAMKK2, 45% with CASK and 0% in the experiment with CDC2L1.

As for `CN1CCN(CCCNc2nccc(-c3c(-c4ccc(F)cc4)nn4cc(C(F)(F)F)ccc34)n2)CC1` [GW621581], the “%Inh” value is given as 5% with CAMK1; 0% in the experiment with CAMK2A; 0% in the experiment on CAMK2B; 0% in the experiment on CAMK2D; 0% in the experiment with CAMK2G; 0% with CAMK4. For the same molecule, the “%Inh” value in the experiment on CAMKK1, in the experiment with CAMKK2, in the experiment on CASK and with CDC2L1 was 0% each time.
